# Values without a mark were called inactive. How the calls were made is not given here.
# Molecular target: Pantothenate synthetase (Mycobacterium tuberculosis (strain ATCC 25618 / H37Rv)) (UniProt P9WIL5)
# Test: Recombinant Mtb pantothenate synthetase (PanC) inhibitors, coupled enzyme, confirmatory (AID 375);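 further: 0% = full reaction with vehicle and 100% = no enzyme background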
# Settings: coupled enzyme assay; at 10 µM, hits give high values
# Pantothenate synthetase (Mycobacterium tuberculosis (strain ATCC 25618 / H37Rv)), sequence (P9WIL5 whole entry, looked up): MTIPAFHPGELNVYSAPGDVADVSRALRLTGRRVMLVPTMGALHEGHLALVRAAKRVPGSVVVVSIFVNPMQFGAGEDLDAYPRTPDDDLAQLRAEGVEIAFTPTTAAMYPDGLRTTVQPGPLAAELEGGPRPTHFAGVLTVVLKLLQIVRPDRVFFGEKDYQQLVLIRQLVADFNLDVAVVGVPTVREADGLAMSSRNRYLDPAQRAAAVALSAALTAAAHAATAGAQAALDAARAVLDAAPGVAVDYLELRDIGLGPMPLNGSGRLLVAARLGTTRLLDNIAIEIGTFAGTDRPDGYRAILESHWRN
row,SMILES,inhibition
1,O=C(Nc1nnc(N2CCCCCC2)s1)c1cc(-c2ccc(Br)cc2)on1,12%
2,CCCCCOC(=O)CSc1nnc(-c2cc(OC)c(OC)c(OC)c2)o1,4%
3,Cc1c(Cc2ccccc2)sc(N)c1C(N)=O,0%
4,COc1ccc(-n2nnnc2SCC(=O)c2ccc(O)c(O)c2)cc1,0%
5,COc1ccccc1OCCOCCn1cnc2ccccc2c1=O,0%
6,COC(=O)C1=C(C)Nc2ncnn2C1c1ccco1 (stereo not drawn),0%
7,Cc1c(C#N)c2ncnc(-c3ccccc3)c2n1-c1ccccc1,0%
8,COc1ccc(S(=O)(=O)N2CCC(C(=O)NCc3ccco3)CC2)cc1,2%
9,CCN(C1CCCCC1)S(=O)(=O)c1ccc(S(=O)(=O)N2CCN(CCC#N)CC2)cc1,0%
10,O=C(c1cc(C2CC2)on1)N1CCN(C(c2ccccc2)c2ccccc2)CC1,0%
11,Clc1ccc(C2Nc3ccccc3-n3cccc32)cc1 (stereo not drawn),0%
12,Cc1nc2c(-c3ccccc3)c(C)[nH]n2c(=O)c1Cl,0%
13,CCOc1ncccc1C(=O)Nc1ccc(Cl)cc1,2%
14,Cc1ccc2oc(C(=O)Nc3c(C)n(C)n(-c4ccccc4)c3=O)c(C)c2c1,0%
15,CCc1cc2c(=O)c(-c3nc4ccccc4[nH]3)coc2c(CN2CCC(C)CC2)c1O,4%
16,CC(C)CN(C(=O)COC(=O)Cc1n[nH]c(=O)c2ccccc12)C1CCS(=O)(=O)C1 (stereo not drawn),2%
17,Cc1ccc(NCc2nnc(SCC(=O)N3CCCCC3)n2CC2CCCO2)c(C)c1 (stereo not drawn),3%
18,CCN(Cc1cc2cc(OC)ccc2[nH]c1=O)C(=O)Cc1ccc(OC)cc1,0%
19,O=C(C1CCN(c2nnnn2-c2ccccc2)CC1)N1CCN(c2ccccc2)CC1,0%
20,CCCn1c(SCC(=O)NC(C)(C)C)nnc1C(C)C,3%
21,Cc1cccc(OCC(=O)Nc2cc(C)ccc2O)c1,0%
22,O=C(CN1C(=O)CCSc2ccccc21)Nc1ccc(F)cc1,1%
23,COc1ccc(-c2ccc(-c3nnn(CC(C)=O)n3)cc2)cc1,2%

# Source: PubChem BioAssay
